According to PubChem BioAssay AID1159580 (chemical genetic matrix, 2015):
In all, about 5,500 compounds went through this assay and about 2,000 (36%) were called active. Inconclusive results (about 18%) are left out. No stated cut-off is given here; in the data, active means normalized growth mostly below about 0.91 (no sharp cut-off); inconclusive means no clear call, values can overlap the other calls; inactive means mostly above about 0.92. Some of the results follow.

Test: chemical genetic growth profiling, strain panel (AID 1159580);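 further: tested at 20 µM; growth read once vehicle control cultures reached saturation at 30 °C; 1 = growth at the plate median or of vehicle wells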
Details: growth OD
[1] = S. cerevisiae deletion strains, locus YAL013W, strain DEP1, stronger effect = lower value
[2] = S. cerevisiae deletion strains, locus YPL241C, strain CIN2, stronger effect = lower value

Measured: normalized growth

Cc1onc(-c2c(Cl)cccc2Cl)c1NC(=O)O/N=C\c1ccc(N(C)C)cc1
inactive: S. cerevisiae deletion strains, locus YBR229C, strain ROT2, stronger effect = lower value 0.975 | S. cerevisiae deletion strains, locus YCL061C, strain MRC1, stronger effect = lower value 0.994 | S. cerevisiae deletion strains, locus YDL101C, strain DUN1, stronger effect = lower value 0.978 | S. cerevisiae deletion strains, locus YHR087W, strain rtc3, stronger effect = lower value 1.02 | S. cerevisiae deletion strains, locus YJR075W, strain HOC1, stronger effect = lower value 1.04 | S. cerevisiae deletion strains, locus YLR039C, strain RIC1, stronger effect = lower value 0.865 | S. cerevisiae deletion strains, locus YLR058C, strain SHM2 (second series), stronger effect = lower value 0.992 | S. cerevisiae deletion strains, locus YLR262C, strain YPT6, stronger effect = lower value 0.956 | S. cerevisiae deletion strains, locus YMR219W, strain ESC1, stronger effect = lower value 1.02 | S. cerevisiae deletion strains, locus YNL322C, strain KRE1, stronger effect = lower value 0.962 | S. cerevisiae deletion strains, locus YPR135W, strain CTF4, stronger effect = lower value 0.698 | S. cerevisiae strains, strain wild type, stronger effect = lower value 0.956
active: [1] 0.807 | S. cerevisiae deletion strains, locus YDR150W, strain NUM1, stronger effect = lower value 0.693 | S. cerevisiae deletion strains, locus YEL061C, strain CIN8, stronger effect = lower value 0.338 | S. cerevisiae deletion strains, locus YGR078C, strain PAC10, stronger effect = lower value 0.861 | S. cerevisiae deletion strains, locus YHR030C, strain SLT2, stronger effect = lower value 0.12 | S. cerevisiae deletion strains, locus YJR043C, strain POL32, stronger effect = lower value 0.769 | S. cerevisiae deletion strains, locus YLR085C, strain ARP6, stronger effect = lower value 0.0906 | S. cerevisiae deletion strains, locus YML094W, strain GIM5, stronger effect = lower value 0.152 | S. cerevisiae deletion strains, locus YMR263W, strain SAP30, stronger effect = lower value 0.78 | S. cerevisiae deletion strains, locus YNL153C, strain GIM3, stronger effect = lower value 0.907 | S. cerevisiae deletion strains, locus YNL298W, strain CLA4 (second series), stronger effect = lower value 0.266 | S. cerevisiae deletion strains, locus YNR030W, strain Alg12, stronger effect = lower value 0.357 | S. cerevisiae deletion strains, locus YOL006C, strain TOP1, stronger effect = lower value 0.25 | S. cerevisiae deletion strains, locus YPL055C, strain LGE1, stronger effect = lower value 0.624 | [2] 0.44

CC[C@@H](C)[C@H]1O[C@]2(CC[C@@H]1C)C[C@@H]1C[C@@H](C/C=C(\C)[C@@H](O[C@H]3C[C@H](OC)[C@@H](O[C@H]4C[C@H](OC)[C@@H](O)[C@H](C)O4)[C@H](C)O3)[C@@H](C)/C=C/C=C3\CO[C@@H]4[C@H](O)C(C)=C[C@@H](C(=O)O1)[C@]34O)O2
inactive: S. cerevisiae deletion strains, locus YAL040C, strain CLN3, stronger effect = lower value 1.01 | S. cerevisiae deletion strains, locus YCL061C, strain MRC1 (second series), stronger effect = lower value 0.948 | S. cerevisiae deletion strains, locus YER002W, strain NOP16, stronger effect = lower value 1.02 | S. cerevisiae deletion strains, locus YNL175C, strain NOP13, stronger effect = lower value 1.01 | S. cerevisiae deletion strains, locus YNL197C, strain WHI3, stronger effect = lower value 1.02 | S. cerevisiae deletion strains, locus YNL224C, strain SQS1, stronger effect = lower value 0.993 | S. cerevisiae deletion strains, locus YOR083W, strain WHI5 (second series), stronger effect = lower value 0.981
active: [1] 0.732 | S. cerevisiae deletion strains, locus YDR363W, strain ESC2, stronger effect = lower value 0.613 | [2] 0.869
